High-throughput results deposited in PubChem by National Center for Advancing Translational Sciences (NCATS).
KB-V1 cytotox: qHTS assay for MDR1-selective chemotherapeutics: Primary screen using the drug-selected MDR subline cells KB-V1. Potency, µM (highest dose often 46.1 µM), actives largely listed as cytotoxic. KB-V1 MDR cells viability, CellTiter-Glo, 72 h. 3.4% of 400,000 active. AID 1347076, 2019; further: on the % scale 0 is the no-effect control and ±100 the full control effect; nearly all actives have a fitted effect of over 60% in size
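KB-V1, DMEM (no phenol red) + 10% FBS; cpd pin-transferred, titration series; 72 h, 37 degrees C; CellTiter-Glo, luminescence. Data normalized, curve-fit.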
SW480 rereplic: A quantitative high throughput screen for small molecules that induce DNA re-replication in SW480 colon adenocarcinoma cells | Potency, µM (highest dose often 46.1 µM), without a hit: at the highest dose re-replication activation, usual class: activators | SW480 DNA re-replication, Hoechst DNA content imaging, 48 h | 1.8% of 340,000 active | AID 624297, 2012; further: % of control where 0% means no effect; nearly all actives have a fitted effect of over 55% in size
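250 cells/well; 23 nL cpd via pin tool; 48 hr, 37 C, 5% CO2; Hoechst 40 min; imager read of total nuclear intensity, ex 405/em 500-530 nm.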
Gal4-VP16 FLuc: VP16 counterscreen qHTS for inhibitors of ROR gamma transcriptional activity. Drosophila S2 Gal4-VP16 UAS-luciferase, luminescence, 20 h. Potency, µM (titrated, usually from 53.6 µM), without a hit: top-dose activity, negative = inhibition, hits mostly inhibitors. 3.5% of 310,000 active. AID 2546, 2010;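 further: Gal4-VP16 expression switched on by copper sulfate through the metallothionein promoter; on the % scale 0 is the no-effect control and ±100 the full control effect; nearly all actives have a fitted effect of over 50% in size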
RORg inh: qHTS for inhibitors of ROR gamma transcriptional activity; Nuclear receptor ROR-gamma (Mus musculus), P51450; Drosophila S2 Gal4-RORgamma UAS-luciferase reporter, 20 h; Potency, µM (series often up to 53.6 µM), for inactives: top-dose activity change, negative = inhibition, usual class: inhibitors; 5.4% of 310,000 active; AID 2551, 2010; further: on the % scale 0 is the no-effect control and ±100 the full control effect; nearly all actives have a fitted effect of over 60% in size
Target sequence (P51450 whole entry, looked up, the tested form may be a part): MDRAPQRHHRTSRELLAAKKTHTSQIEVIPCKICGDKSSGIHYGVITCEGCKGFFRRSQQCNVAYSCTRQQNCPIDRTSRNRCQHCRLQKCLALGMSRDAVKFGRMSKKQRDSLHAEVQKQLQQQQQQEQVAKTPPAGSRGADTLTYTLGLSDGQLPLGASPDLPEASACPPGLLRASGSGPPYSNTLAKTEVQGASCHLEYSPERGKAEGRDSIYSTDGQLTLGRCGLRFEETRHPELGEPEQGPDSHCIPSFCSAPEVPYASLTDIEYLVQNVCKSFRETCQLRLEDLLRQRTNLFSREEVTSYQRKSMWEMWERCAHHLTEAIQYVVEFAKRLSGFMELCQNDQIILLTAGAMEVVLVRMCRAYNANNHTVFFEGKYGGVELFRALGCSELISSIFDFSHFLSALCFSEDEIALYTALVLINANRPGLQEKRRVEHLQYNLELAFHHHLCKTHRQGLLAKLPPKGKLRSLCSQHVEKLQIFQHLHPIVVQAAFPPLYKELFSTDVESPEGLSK
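Drosophila S2 cells stably expressing Gal4-DBD/mouse RORγ fusion under metallothionein promoter plus UAS-luciferase; compound 1 h, then 700 uM CuSO4 induction for 20 h at ambient temperature; inhibition read as reduced luminescence.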
KB-3-1 tox: qHTS assay for MDR1-selective chemotherapeutics: Primary screen using the parental adenocarcinoma cell KB-3-1 | KB-3-1 viability, CellTiter-Glo ATP luminescence, 72 h | Potency, µM (top dose mostly 46.1 µM), most hits filed as cytotoxic | 1.4% of 400,000 active; further: on the % scale 0 is the no-effect control and ±100 the full control effect; nearly all actives have a fitted effect of over 60% in size
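Screening of KB-3-1 cells (DMEM, 10% FBS, phenol-red free) ran from lowest to highest compound concentration; after 72 h at 37 °C viability was read luminescently and curves fitted.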
MCF10A rereplic: A quantitative high throughput screen for small molecules that induce DNA re-replication in MCF 10a normal breast cells; MCF 10A DNA re-replication, Hoechst nuclear intensity, 48 h; Potency, µM (highest dose often 46.1 µM), inactives show at the top dose activity, positive = re-replication, usual class: activators; 2.9% of 350,000 active; further: % of control where 0% means no effect; nearly all actives have a fitted effect of over 50% in size
* marks the source's active call; other numbers are inactive results; i = inactive; ? = inconclusive; / = no result given; [ ] = remark or other dose. Rows were chosen to be rich in hits. Some 10% of all compounds tested hit in one or more screens of this group. The call rests on the fitted dose curve; in most records, active means well fitted curve in the direction sought with a large enough effect; inconclusive means small, poorly fitted or top-dose-only effect, or another doubt; inactive means no such curve, though single readings can be large; an effect the other way counts as inactive or inconclusive. Potency means the concentration at half of the fitted maximal effect.

SMILES	KB-V1 cytotox	SW480 rereplic	Gal4-VP16 FLuc	RORg inh	KB-3-1 tox	MCF10A rereplic
O=C(NCc1ccccc1Cl)NCc1ccccc1Cl	i	-18%	-2%	23%	i	1%
O=C(Nc1cc(-c2nc3ccccc3s2)ccc1Cl)c1ccc2c(c1)OCO2	i	-10%	10%	30%	i	9.2µM*
O=C(NC1CCCC1)C(c1ccncc1)N(C(=O)Cn1nnc(-c2ccccc2F)n1)c1cccc(F)c1 (stereo not drawn)	i	-1%	0%	-28%	i	-6%
C=CCN1c2ccccc2Sc2cnccc21	?	/	/	/	i	/
Cc1cccc(NC(=O)c2sc3nc(N4CCOCC4)c4c(c3c2N)CC(C)(C)OC4)c1	?	/	/	/	i	/
C#CCCCO/N=C1/C[C@@H](O)[C@@H](O)[C@@H]2[C@@H]3C(=O)N(Cc4ccc5c(c4)OCO5)C(=O)[C@H]3CC[C@@H]12	/	/	-4%[10 µM]	2%[10 µM]	/	/
Cc1ccc(C(=O)NC(=S)Nc2ccccc2C(F)(F)F)cc1C	i	-11%	13µM*	2.5µM*	i	?
COC(=O)Cc1ccc(NC(=S)NCCC(C)C)cc1	i	-185%	?	10µM*	i	-12%
CCc1nnc2c(NCc3ccccc3OC)nc3ccccc3n12	i	/	/	/	i	/
CCC1=Nc2cc(C(=O)NCCN3CCOCC3)ccc2Sc2ccc(C)cc21	i	?	2%	-8%	i	-2%
COc1cccc(C(C(=O)Nc2ccc(F)cc2)N(C(=O)Cn2nnc3ccccc32)C2CC2)c1 (stereo not drawn)	?	?	6%	11%	i	-6%
Cc1ccc(NC(=O)C2CCN(c3nc4ccccc4nc3C(F)(F)F)CC2)cc1F	i	/	/	/	i	/
Cc1nn(-c2ccccc2)c(C)c1NC(=O)COc1ccccc1C#N	i	/	/	/	i	/
C=C(C)Cn1c(SCC(=O)N/N=C/c2c(O)ccc3ccccc23)nc2ccccc2c1=O	?	?	2.5µM*	0.63µM*	i	?
O=C(Nc1ccccc1F)Nc1cc(S(=O)(=O)N2CCOCC2)ccc1N1CCCC1	i	-2%	14%	21%	i	-2%
CN(C(=S)NC(=O)/C=C/c1ccc(F)cc1)C1CCCCC1	i	-5%	2.5µM*	1.3µM*	i	-33%
CC(C)C[C@@H]1O[C@H](C(C)C)Cc2[nH][nH]c(=O)c21	i	/	/	/	i	/
O=C(NNc1nc(-c2ccc(Cl)cc2)cs1)c1ccco1	21µM*	?	5µM*	4µM*	?	?
COc1cccc(CN2CCC2(C)C(=O)Nc2ccc(C)c(O)c2)c1F (stereo not drawn)	?	/	/	/	i	/
CC(=O)c1ccc(NC(=O)Cn2nc(C(F)(F)F)c3c2CCC3)cc1	i	/	/	/	i	/
CCOc1ccc(C(C)NC(=O)c2ccccc2F)cc1 (stereo not drawn)	16µM*	-97%	-3%	31%	i	1%
Cc1c(C(=O)Nc2ccc3c(c2)OCCO3)sc2ncnc(N3CCCCC3C)c12 (stereo not drawn)	?	-20%	25%	?	18µM*	?
C[C@]12CC[C@@H]3c4ccc(O)cc4CC[C@H]3[C@@H]1CCC2OC(=O)CCC1CCCC1 (stereo partly drawn)	/	?	?	8%[10 µM]	/	24µM*
Cc1ccc2nc3c(c(N)c2c1)CCN3c1ccccc1	?	3%	17%	13%	i	15%
COc1cccc(NC(=O)CSc2nc(O)c(C/C=C/c3ccccc3)c(=O)[nH]2)c1	i	/	/	/	i	/
SMILES	KB-V1 cytotox	SW480 rereplic	Gal4-VP16 FLuc	RORg inh	KB-3-1 tox	MCF10A rereplic
Cc1ccnc(NC(=O)c2sc3ccccc3c2Cl)c1	?	2%	1.4µM*	0.28µM*	i	2%
CCOc1ccc(NC(=S)NC23CC4CC(CC(C4)C2)C3)cc1	i	25%	2.8µM*	3.2µM*	i	-2%
CC1CCN(C2=NC(=O)/C(=C/c3cccc(O)c3)S2)CC1	i	-6%	-15%	17%	i	2%
Cc1ccc(CCNC(=O)CCNS(=O)(=O)c2ccc3c(c2)oc(=O)n3C)cc1	i	-4%	0%	2%	i	-20%
Cc1ccc(S(=O)(=O)N2CCCCC2CCNC(=O)C(=O)NCC2CCCO2)cc1 (stereo not drawn)	5.8µM*	4%	/	/	i	0%
CC(C)(C)c1ccc(-c2nnc(NC(=O)c3ccccc3)s2)cc1	i	-2%	?	7.9µM*	i	?
COc1nc(/C=C/N(C)C)c([N+](=O)[O-])c(OC)n1	i	-1%	3%	6%	i	6.5µM*
CCOc1ccc(CCNC(=O)c2cccc(-n3cnnn3)c2)cc1OCC	18µM*	-2%	/	/	i	2%
O=C(Nc1cccn(Cc2c(Cl)cccc2Cl)c1=O)c1ccc(Cl)cc1Cl	16µM*	24%	-6%	35%	21µM*	15%
Cn1c(CN2CCCC2)nc2cc(NC(=O)C3CCCCC3)ccc21	i	-2%	-3%	4%	i	7%
Cc1[nH]c2ccccc2c1/C=N/NC(=O)C1CC1(c1ccccc1)c1ccccc1 (stereo not drawn)	?	?	?	?	?	23µM*
Cc1ccc2oc(C(=O)Nc3ccc(S(=O)(=O)Nc4nccc(C)n4)cc3)cc(=O)c2c1	i	/	/	/	i	/
CCOc1ccc2c(c1)nc(SCC(=O)c1ccc(Br)s1)n2C	18µM*	?	?	14µM*	?	76%
CCCCOc1ccc(-c2nnc(-c3ccncc3)o2)cc1	?	-6%	2%	22%	i	5%
CCC(Sc1nnc(C)n2c1cc1occc12)C(=O)Nc1ccccc1F (stereo not drawn)	?	/	/	/	i	/
CC(C)CC(=O)NNC(=S)NCc1ccco1	i	-39%	-6%	?	i	-31%
Cc1cc(OI)c(C(C)C)cc1-c1cc(C(C)C)c(OI)cc1C	/	-7%	3%	-11%	/	2%
CCc1c(C)sc(NC(=S)Nc2cccnc2)c1C(=O)OC	i	-3%	6.3µM*	3.5µM*	i	1%
CCN(Cc1ccccc1)S(=O)(=O)c1ccc(C(=O)Nc2nnc(C)o2)cc1	i	?	0.56µM*	0.56µM*	?	1%
C=CCOc1ccc(C=CC(=O)c2c(O)c(OC)c(OC)c(OC)c2OC)cc1	5.8µM*	18%	/	/	?	?
